# Compounds without any hit were thinned out: in the full panel of roughly 79,000, 15% have a hit. A number with no mark means an inactive call. The source made the active and inactive calls. Cut-off read from the data, not from the text of the source: active = growth inhibition above about 70%; inactive = the rest. Where a SMILES comes first, the peptide text is derived from it. [ ]: non-standard residue; d: D form. The star is where a group is joined. ξ: configuration not given here. Bz = O=C(c1ccccc1)*; Bn = c1ccc(C*)cc1; ξC = NC(CS)C(=O)O
# Assays:
# [1] = NCI Yeast Anticancer Drug Screen. Data for the rad50 strain (AID 155);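 note: 0% = growth of vehicle-only cultures of the same strain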; conditions: S. cerevisiae rad50 strain growth inhibition; at 50.0 µM; hits give high values
# Procedure, shortened: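 Inhibition values express reduced yeast growth in compound-treated cultures relative to vehicle-treated controls.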
# [2] = NCI Yeast Anticancer Drug Screen. Data for the mec2-1 strain (AID 157); conditions: S. cerevisiae mec2-1 strain, at 50.0 µM, hits give high values
# Procedure, shortened: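 mec2-1 yeast strain, carrying an alteration in DNA damage repair or cell cycle control, was exposed to compounds; growth inhibition was measured relative to vehicle-treated controls.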
# [3] = NCI Yeast Anticancer Drug Screen. Data for the sgs1 mgt1 strain (AID 161);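 note: 0% = growth of cultures given vehicle only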; conditions: S. cerevisiae sgs1 mgt1 strain, at 50.0 µM, hits give high values
# Procedure, shortened: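 Yeast cells carrying a defined DNA-repair defect were exposed to test compounds. Growth inhibition was measured relative to vehicle-treated controls.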
# [4] = NCI Yeast Anticancer Drug Screen. Data for the cln2 rad14 strain (AID 165);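 note: 0% = growth equal to vehicle treated cultures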; conditions: S. cerevisiae cln2 rad14 strain, at 50.0 µM, hits give high values
# Procedure, shortened: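 Yeast carrying cln2 and rad14 alterations (cell cycle control and DNA damage repair) were exposed to compounds. Growth inhibition was measured against vehicle-treated controls.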
# [5] = NCI Yeast Anticancer Drug Screen. Data for the bub3 strain (AID 167); conditions: S. cerevisiae bub3 mutant strain, at 50.0 µM, hits give high values
# Procedure, shortened: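 Steps: expose the mutant yeast strain to compound; grow alongside vehicle-treated cultures; measure growth; express inhibition against the vehicle cultures.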
# [6] = NCI Yeast Anticancer Drug Screen. Data for the mlh1 rad18 strain (AID 175); conditions: S. cerevisiae mlh1 rad18 strain growth inhibition; at 50.0 µM; hits give high values
# Procedure, shortened: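 Growth inhibition of the yeast strain was measured after compound exposure and expressed relative to vehicle-treated controls. The strain carries defined defects in DNA damage repair.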
SMILES,growth inhibition [1],growth inhibition [2],growth inhibition [3] [%],growth inhibition [4],growth inhibition [5] [%],growth inhibition [6] [%]
CC(=O)OC1CCC2C(C)(CCC3C2(C)CCC2(C)C4CC(C)(C)CCC4(C)CCC32C)C1C (stereo not drawn),-15.1%,-6.25%,-11.8,-38.1%,-0.05,-11.8
CCOc1c(N=Nc2ccccc2Cl)c(C)nn1C(N)=S,-14.2%,8.7%,45.5,-2.25%,53.4,49.4
Cn1cnc2cc(N3CCOCC3)c([N+](=O)[O-])cc2c1=O,17.4%,12%,-0.7,12.8%,-1.9,17.8
CC(=O)Nc1ccccc1/C=C\c1ccccn1,-21.6%,-9.85%,-15.5,1.25%,-5.1,-11.7
CC(O)C(C)[N+](=O)[O-] (stereo not drawn),9.4%,0.5%,-2.8,11.6%,5.7,-1.05
CCC(=O)N1CCN(C(=O)CC)CC1,6.4%,-2.45%,-5.25,-12.8%,1.95,-2.25
CCC/C=N\NS(=O)(=O)c1ccc(NC(C)=O)cc1,4.65%,-28.4%,11.6,12.6%,-43.7,27.2
CCCCCCCCCCCC(=O)Nc1ccc(C(C)C)cc1,4.75%,-7.6%,-13.3,18.3%,21.2,-12.8
CCN(CC)CCNCc1c[nH]c(=S)[nH]c1=O,-7.25%,-1%,-19.4,-1.05%,1.35,-9.45
CC(C)(C)CC(C)(O)C(=O)O (stereo not drawn),6.9%,-18.9%,-15.8,-1.45%,-13.5,-3.55
CCc1ccc(/C(C#N)=C/c2ccc(N(C)CCC#N)cc2)cc1,10.8%,2.8%,18.8,5%,16.9,-23.9
CNC(=O)OCc1nc(SSC(C)(C)C)n(C)c1COC(=O)NC,2.65%,-1.5%,20.3,1.9%,16.2,-9.4
O=C(Nc1ccc(C(F)(F)F)cc1)NC(F)(F)F,-61.1%,-6.7%,-38.1,-16.6%,-3.65,-46.3
CCCCCCCCCCCCCCCC(=O)NC(CCCCN)C(=O)NC(CCCCN)C(=O)OCC (stereo not drawn),77.9% (active),97% (active),68.9,94.5% (active),47.4,65.5
Cc1nc2c(c(=O)[nH]1)S/C(=C(/C#N)c1nc3ccccc3[nH]1)N2c1ccccc1,-39.8%,-29%,-42.4,-22%,-40.8,-47.9
O=C(OCCO)c1ccccc1O,2.95%,-0.8%,-34,3.3%,-0.9,1.35
O=C(Nc1ccccc1)c1nn(-c2cc(S(=O)(=O)O)c([N+](=O)[O-])cc2Cl)[n+](-c2cc(S(=O)(=O)[O-])c([N+](=O)[O-])cc2Cl)n1,-4.45%,-3.25%,-25.1,-26.8%,-23.6,2.3
S=C(Nc1ccccc1)Nc1nc(-c2ccccc2)c(N=Nc2ccc(Cl)cc2)s1,42.5%,2.6%,22.2,18.6%,-0.85,9.45
Cc1cc(C)c(C(C=O)c2ccccc2)c(C)c1 (stereo not drawn),18.6%,2.85%,10.3,17.9%,6.25,4.45

SMILES,growth inhibition [1],growth inhibition [2],growth inhibition [3] [%],growth inhibition [4],growth inhibition [5] [%],growth inhibition [6] [%]
O=C(CNC(=O)c1ccccc1)NC(CSCc1ccccc1)C(=O)O (stereo not drawn) (Bz-Gly-[ξC](Bn)-OH),-12.4%,5.55%,-28.8,-19.1%,-34.2,-1.3
N/N=C(\C(=O)Nc1ccc(Cl)cc1Cl)C(c1cnc2ccccc2n1)[N+](=O)[O-] (stereo not drawn),12.5%,-21.9%,-3.6,-20.6%,-9.45,0.45
O=C1NCCN(CCc2ccccc2)C1c1ccccc1 (stereo not drawn),-9.6%,0.95%,-8.85,-31.9%,15,-6.05
CCCCCCCCCCCCCCCCCCCOc1ccc(OCCCCCCCCCCCC)cc1,35%,-7.15%,25.9,-40.1%,-1.35,-15.9
Cc1cc(C(C)(C)C)cc(Cc2cc(C(C)(C)C)cc(Cc3cc(C(C)(C)C)cc(C)c3O)c2O)c1O,-25.8%,-4.75%,-43.3,-13.3%,-0.6,-24
CCCCN(C(C)=O)c1ccccc1,-8.8%,9.45%,4.2,-6.15%,-9.4,1.1
N#CCC1C2CC3C(C2=O)C13 (stereo not drawn),-0.6%,5.85%,-2.2,22.4%,4.65,-39.8
O=C1C(Cl)N(c2c(Cl)cccc2Cl)C1c1c[nH]c2ccccc12 (stereo not drawn),-35.5%,-43.6%,-34.2,-22.4%,-20.9,-41.8
COC(=O)c1ccc(Cl)cc1OCC(=O)Nc1ccccc1,-29.1%,-0.55%,-12.2,-27.7%,-4.6,-3.65
N#CCC(=O)N1CCCCCCC1,20.4%,-8.9%,2.7,0%,6.05,0
CCCCC(SC(CC)(CC)C(N)=O)C(N)=O (stereo not drawn),8%,-6.5%,6.55,-28.9%,8.7,-5.6
CCCCCCC1OCC(CC)(CC)CO1,11.8%,-12.4%,-18.9,-26.5%,-15.6,26.4
CCNC(=S)OC1CCC2(C)C(=CCC3C2CCC2(C)C(C(C)CCC(CC)C(C)C)CCC32)C1 (stereo not drawn),-1.7%,6.6%,-11.6,-24.4%,-1.55,-23.8
O=C(NC(Cc1ccccc1)C(=O)NC(Cc1c[nH]c2ccccc12)C(=O)O)OCc1ccccc1 (stereo not drawn),1.9%,7.45%,-3.95,-7.3%,-3.55,12.2
CCN(CC)CCCCCOC(=O)c1cccc(N)c1,-5.8%,0.35%,-16.6,-45.9%,27.2,-10.1
Cc1c(N(C)C)ccc2c(=O)c3cccc(CC(=O)O)c3oc12,20%,21.7%,-5.35,8.6%,-16.1,-5.05
CN(C)CCC(CCN(C)C)=NOC(=O)c1ccccc1,-5.45%,-20.2%,10.1,8.55%,21.4,15.6
Cc1cccc(CBr)c1-c1c(C)cccc1CBr,-19.2%,10.8%,10.1,-31.1%,27.6,-0.65
Cc1cc(=O)oc2c(-c3ccccc3)nnc(Cl)c12,21.4%,15%,16.2,13.9%,18.1,40.5
